The values that follow come from PubChem BioAssay (NCATS).

The target of experiment [1] is Lysosomal acid glucosylceramidase (Homo sapiens) (UniProt P04062). The experiment is described as follows: Glucocerebrosidase-p2 (AID 348; in the data active means potency below about 10 µM; further: potency means the concentration at half of the fitted maximal effect). The settings on record: purified GBA, blue fluorogenic substrate, 40 min. The procedure, abridged: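 Compounds titrated from 0.6 nM upwards against 0.2 nM enzyme in pH 5.9 citric acid/KH2PO4, taurocholate, tween-20; blue fluorogenic substrate 80 uM, 40 min room temperature, stopped and read Ex 365/Em 440 for AC50.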
Sequence of Lysosomal acid glucosylceramidase (Homo sapiens) (P04062 whole entry, looked up): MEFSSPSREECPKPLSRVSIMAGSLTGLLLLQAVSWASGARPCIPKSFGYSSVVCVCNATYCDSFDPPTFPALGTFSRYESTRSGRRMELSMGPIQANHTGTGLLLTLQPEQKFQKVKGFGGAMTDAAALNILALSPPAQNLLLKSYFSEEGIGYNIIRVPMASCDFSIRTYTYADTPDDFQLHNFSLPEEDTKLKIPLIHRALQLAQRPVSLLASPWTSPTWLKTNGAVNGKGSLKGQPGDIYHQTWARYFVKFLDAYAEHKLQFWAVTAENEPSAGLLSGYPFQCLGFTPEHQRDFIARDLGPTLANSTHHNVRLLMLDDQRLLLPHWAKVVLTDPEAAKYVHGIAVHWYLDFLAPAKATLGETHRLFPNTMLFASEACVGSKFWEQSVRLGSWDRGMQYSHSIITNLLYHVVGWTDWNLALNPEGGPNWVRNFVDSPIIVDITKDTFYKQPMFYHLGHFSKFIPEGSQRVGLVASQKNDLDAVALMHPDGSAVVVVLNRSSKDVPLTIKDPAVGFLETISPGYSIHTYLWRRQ

A short description of experiment [2]: AP1 Signaling Pathway (AID 357; active means well fitted curve in either direction with a large enough effect, not every such curve was filed as active;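 further: ME-180 reporter cells stimulated with EGF at its EC50 level; on the % scale 0 is the no-effect control and ±100 the full control effect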). The settings on record: ME-180 AP-1-bla reporter, EGF-induced, beta-lactamase ratio, 5 h; at 7.69 µM (top of the series) unless noted. An outline of the steps: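 In this screen, ME-180 cells in Opti-MEM with 0.5% dialyzed FBS received EC50 EGF and compound titrations for 5 h. AP-1 reporter beta-lactamase was detected via CCF4 ratio, giving AC50 for positive and negative modulators.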

The target in experiment [3] is Cytochrome P450 1A2 (Homo sapiens) (UniProt P05177). The experiment is described as follows: p450-cyp1a2 (AID 410; calls by dose curve; further: potency means the concentration at half of the fitted maximal effect). The settings on record: recombinant CYP1A2, luciferin-ME demethylation, luminescence; series mostly up to 57 µM. The procedure, abridged: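 Inhibition was calculated relative to 57 uM furafylline (full inhibition). The reaction used human CYP1A2 at 20nM with Luciferin-ME at its Km, 100uM, driven by an NADPH-regenerating system for 60 min at room temperature.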
Sequence of Cytochrome P450 1A2 (Homo sapiens) (P05177 whole entry, looked up): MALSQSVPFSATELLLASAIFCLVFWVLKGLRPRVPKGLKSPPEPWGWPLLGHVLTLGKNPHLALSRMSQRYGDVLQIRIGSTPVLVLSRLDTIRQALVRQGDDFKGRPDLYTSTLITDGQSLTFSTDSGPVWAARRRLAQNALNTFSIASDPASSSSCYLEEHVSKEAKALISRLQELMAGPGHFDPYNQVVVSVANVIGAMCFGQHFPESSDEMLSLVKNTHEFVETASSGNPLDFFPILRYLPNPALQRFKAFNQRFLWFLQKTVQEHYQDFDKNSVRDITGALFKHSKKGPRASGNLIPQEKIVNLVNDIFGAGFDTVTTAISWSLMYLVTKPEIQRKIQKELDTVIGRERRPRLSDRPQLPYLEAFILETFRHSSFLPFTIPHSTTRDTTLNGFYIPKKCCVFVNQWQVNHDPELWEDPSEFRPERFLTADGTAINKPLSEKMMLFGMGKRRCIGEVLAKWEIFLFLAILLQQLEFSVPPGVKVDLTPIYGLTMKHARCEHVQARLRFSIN

The nature of experiment [4]: NFAT Signaling Pathway (AID 444; active means well fitted curve in either direction with a large enough effect, not every such curve was filed as active;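 further: carbachol stimulus at about its EC50 of 1 µM final; on the % scale 0 is the no-effect control and ±100 the full control effect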). The settings on record: Jurkat NFAT-bla M1, carbachol, beta-lactamase ratio, 5 h; at 7.69 µM (top of the series) unless noted. The procedure, abridged: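 Read-out: CCF4 FRET ratio (460 nm/530 nm) after 1 h RT dye loading, used for %activity and AC50 from titration series. Cells: Jurkat NFAT-β-lactamase/M1 line, treated with compound plus 1 uM carbachol for 5 h, 37 °C.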

The nature of experiment [5]: Stat Signaling Pathway (AID 446; active means well fitted curve in either direction with a large enough effect, not every such curve was filed as active;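 further: ME-180 cervical cancer cells given 40 pM IL-6 alongside compound; SIE-controlled beta-lactamase reporter measured as 460/530 nm FRET emission ratio; on the % scale 0 is the no-effect control and ±100 the full control effect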). To be noted: ME-180 SIE beta-lactamase reporter, IL-6 stimulated, 5 h; at 7.69 µM (top of the series) unless noted. The procedure, abridged:
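ME-180 cells carrying a SIE-driven beta-lactamase reporter are stimulated with 40 pM IL-6 for 5 h at 37C in the presence of compound. The 460/530 nm FRET substrate ratio is read after 2.5 h at RT. Data are normalised to 300 pM IL-6 and to 125 nM JAK inhibitor controls.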

Experiment [6] addresses Glucocorticoid receptor (Homo sapiens) (UniProt P04150). The experiment is described as follows: GR-GFP Redistribution (AID 450;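 active means compounds whose dose series gives a full or clear partial fitted curve of increased nuclear translocation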; further: potency means the concentration at half of the fitted maximal effect). The settings on record: U2OS GR-GFP nuclear translocation, laser cytometry, 2 h.
For experiment [7] the target is unchanged. The experiment is described as follows: GR-EFC Redistribution (AID 451; calls by dose curve; further: potency means the concentration at half of the fitted maximal effect). The settings on record: CHO-K1 GR-EFC translocation, beta-gal luminescence, 2 h. An outline of the steps:
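Translocation of GR-ED fusion to nuclear EA restores b-gal, read by luminescence after 1 h room-temperature detection. Engineered CHO-K1 biosensor cells, 1,000/well, exposed 2 h at 37 C to titrations up to 46 uM final.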

In experiment [8] the target is Mitogen-activated protein kinase 10 (Mus musculus) (UniProt Q61831). The experiment is described as follows: JNK3 AlphaScreen Assay (AID 530; active means well fitted curve in either direction with a large enough effect, not every such curve was filed as active;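 further: kinase came from lysate of stimulated human HepG2 cells; signal reports phosphorylation of biotinylated GST-cJun 1-79 at Ser73 with 10 µM ATP; on the % scale 0 is the no-effect control and ±100 the full control effect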). To be noted: JNK3 lysate, c-Jun phosphorylation; series mostly up to 57.1 µM. The procedure, abridged: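 Room-temperature AlphaScreen kinase assay; pre-activated HepG2 lysate as JNK3 source, biotin-GST-cJun(1-79) substrate, 10 uM ATP, compound 15 min preincubation.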
A general note: In Alpha technology, singlet oxygen from a donor bead excites a nearby acceptor bead.

In experiment [9] the target is 3',5'-cyclic-AMP phosphodiesterase 4B (Homo sapiens) (UniProt Q07343). As to the kind of experiment: qHTS Assay for Inhibitors of PDE-IV (AID 607; active means well fitted activation curve with a large enough effect in the main read-out, with a control signal flat, not every such curve was filed as active; further: % of control where 0% means no effect). The settings on record: HEK293 ACTOne CNG channel cells, membrane potential fluorescence; series mostly up to 22.9 µM. The procedure, abridged:
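HEK293 ACTOne cells with CNG channel (1000/well), endogenous PDE4; membrane potential dye, compounds up to 22.9 uM final. Fluorescence Ex 535/Em 590; RO 20-1724 (100 uM final) as reference.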

For experiment [10], the target named is Dual specificity protein kinase CLK4 (Homo sapiens) (UniProt Q9HAZ1). As to the kind of experiment: qHTS Assay for Inhibitors of CDC-like Kinase 4 (ADP-FP Assay) (AID 1795).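 Further: recombinant human CLK4 phosphorylating RS repeat peptide at 1 µM ATP; on the % scale 0 is the no-effect control and ±100 the full control effect; nearly all actives have a fitted effect of over 60% in size.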 To be noted: Transcreener ADP fluorescence polarization; series mostly up to 50 µM. An outline of the steps:
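Inhibition of ADP formation by 6.25 nM Clk4 is measured using 1 uM ATP and 100 uM RS repeat peptide over one hour. Produced ADP displaces a fluorescent tracer from antibody, lowering polarization.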
(Quantitative high-throughput screening tests each substance at several concentrations.)

For experiment [11], the target named is Ubiquitin carboxyl-terminal hydrolase 1 (Homo sapiens) (UniProt O94782). The experiment is described as follows: Inhibitors of USP1/UAF1: Pilot qHTS (AID 504865).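 Further: rhodamine fluorescence freed from ubiquitin-rhodamine substrate followed over time; top concentration of the series differs between compounds; on the % scale 0 is the no-effect control and ±100 the full control effect; nearly all actives have a fitted effect of over 35% in size.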 The settings on record: purified USP1/UAF1, Ub-rhodamine cleavage fluorescence; series mostly up to 54.9 µM. An outline of the steps:
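Kinetic fluorescence assay: 1nM USP1/UAF1, 15 min compound preincubation, then 150nM Ub-Rho; 480/540 nm.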

A short description of experiment [12]: Primary qHTS for small molecule stabilizers of the endoplasmic reticulum resident proteome: Secreted ER Calcium Modulated Protein (SERCaMP) assay (AID 1508630). Further: on the % scale 0 is the no-effect control and ±100 the full control effect. The settings on record: SH-SY5Y GLuc-SERCaMP (Gaussia luciferase released on ER calcium loss) secretion, thapsigargin, luminescence; series mostly up to 38.4 µM. The procedure, abridged:
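GLuc-SERCaMP-expressing SH-SY5Y cells, pretreated 16 h with compound, are challenged with thapsigargin to empty ER calcium stores; after 4 h, coelenterazine is added directly to the medium and luminescence is imaged.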

Experiment [13] deals with Cytochrome P450 3A4 (Homo sapiens) (UniProt P08684). As to the kind of experiment: qHTS Assay for Inhibitors and Substrates of Cytochrome P450 3A4 (AID 884). Further: potency means the concentration at half of the fitted maximal effect; nearly all actives have a fitted effect of over 50% in size. The settings on record: recombinant CYP3A4, Luciferin-PPXE luminescence; series mostly up to 57.1 µM. An outline of the steps:
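20 nM human CYP3A4 with 25 uM Luciferin-PPXE (at KM) in 200 mM KPO4, preincubated 10 min with compound; NADPH regeneration started a 60 min RT reaction. Luciferin detected by luminescence, normalized to 57 uM ketoconazole as full inhibition.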

For experiment [14] the target is unchanged. As to the kind of experiment: qHTS Assay for Activators of Cytochrome P450 3A4 (AID 885). Further: nearly all actives have a fitted effect of over 65% in size. To be noted: recombinant CYP3A4, Luciferin-PPXE luminescence, 60 min; series mostly up to 57.1 µM. The procedure, abridged: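 Human CYP3A4 (20 nM) with Luciferin-PPXE at 25 uM (its KM) in 200 mM KPO4; 10 min compound preincubation, then NADPH regeneration and 60 min reaction at RT. Luciferin read by luminescence; normalized to 57 uM ketoconazole full inhibition.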

The target in experiment [15] is Cytochrome P450 2C19 (Homo sapiens) (UniProt P33261). As to the kind of experiment: qHTS Assay for Inhibitors and Substrates of Cytochrome P450 2C19 (AID 899). Further: potency means the concentration at half of the fitted maximal effect; nearly all actives have a fitted effect of over 60% in size. The settings on record: recombinant CYP2C19, luciferin-H EGE luminescence; series mostly up to 57.1 µM. The procedure, abridged:
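5nM enzyme + 10uM Luciferin-H EGE (=KM), 50mM KPO4; cpd pin-transferred, 10 min 37C; NADPH regen, 60 min 37C; stopped w/ luciferin detection reagent, 20 min; luminescence. Normalized to 57uM ketoconazole (AC100).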

The nature of experiment [16]: qHTS Assay for Identification of Small Molecule Agonists for Hypoxia Response Element Signaling Pathway (AID 914; active means well fitted activation curve with a large enough effect in the signal ratio, with a control signal flat, not every such curve was filed as active; the % refers to the signal ratio; further: % of control where 0% means no effect). To be noted: ME-180 (cervical carcinoma) HRE-bla reporter, beta-lactamase ratio, CoCl2, 17 h; activation: active compounds read high. The procedure, abridged:
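Cells were plated overnight, pin-dosed with compound in a titration series, co-stimulated with EC50 CoCl2 and incubated 17 hours at 37 degrees Celsius. CCF4 substrate was then loaded, and AC50 values came from the 460nm/530nm ratio.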

Values without a mark were called inactive. Inconclusive results are not listed. Calls of active or inactive are those of the source. Unless noted, the call rests on the fitted dose curve; in most records, active means well fitted curve in the direction sought with a large enough effect; inconclusive means small, poorly fitted or top-dose-only effect, or another doubt; inactive means no such curve, though single readings can be large; an effect the other way counts as inactive or inconclusive.

Sequence of Cytochrome P450 2C19 (Homo sapiens) (P33261 whole entry, looked up): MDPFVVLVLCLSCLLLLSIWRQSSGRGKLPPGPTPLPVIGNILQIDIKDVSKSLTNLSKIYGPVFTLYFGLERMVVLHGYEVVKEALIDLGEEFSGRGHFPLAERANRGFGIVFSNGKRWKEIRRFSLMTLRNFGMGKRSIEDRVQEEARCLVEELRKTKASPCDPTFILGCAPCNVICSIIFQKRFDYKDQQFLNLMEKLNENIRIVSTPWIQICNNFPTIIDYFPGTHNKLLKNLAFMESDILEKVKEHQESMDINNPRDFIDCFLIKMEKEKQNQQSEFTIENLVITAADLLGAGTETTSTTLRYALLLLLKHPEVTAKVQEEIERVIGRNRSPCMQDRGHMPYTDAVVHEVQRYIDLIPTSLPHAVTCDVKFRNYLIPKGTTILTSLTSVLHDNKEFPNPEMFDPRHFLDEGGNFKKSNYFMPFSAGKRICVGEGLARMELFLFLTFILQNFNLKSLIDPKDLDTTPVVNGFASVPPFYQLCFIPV
Sequence of Dual specificity protein kinase CLK4 (Homo sapiens) (Q9HAZ1 whole entry, looked up): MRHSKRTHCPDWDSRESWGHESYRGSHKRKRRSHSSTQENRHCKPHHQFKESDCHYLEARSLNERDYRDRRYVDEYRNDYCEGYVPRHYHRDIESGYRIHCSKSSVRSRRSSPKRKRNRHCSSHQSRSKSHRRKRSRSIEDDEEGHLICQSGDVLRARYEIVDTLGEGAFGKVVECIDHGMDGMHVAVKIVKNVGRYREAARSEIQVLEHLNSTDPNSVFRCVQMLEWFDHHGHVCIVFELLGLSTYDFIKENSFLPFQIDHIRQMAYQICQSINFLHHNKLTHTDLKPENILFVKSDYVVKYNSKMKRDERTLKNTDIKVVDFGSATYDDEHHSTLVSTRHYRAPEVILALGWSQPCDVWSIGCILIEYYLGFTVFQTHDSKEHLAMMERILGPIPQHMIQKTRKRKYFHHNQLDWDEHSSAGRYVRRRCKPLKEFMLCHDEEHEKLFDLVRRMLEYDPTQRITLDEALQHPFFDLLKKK
Sequence of Cytochrome P450 3A4 (Homo sapiens) (P08684 whole entry, looked up): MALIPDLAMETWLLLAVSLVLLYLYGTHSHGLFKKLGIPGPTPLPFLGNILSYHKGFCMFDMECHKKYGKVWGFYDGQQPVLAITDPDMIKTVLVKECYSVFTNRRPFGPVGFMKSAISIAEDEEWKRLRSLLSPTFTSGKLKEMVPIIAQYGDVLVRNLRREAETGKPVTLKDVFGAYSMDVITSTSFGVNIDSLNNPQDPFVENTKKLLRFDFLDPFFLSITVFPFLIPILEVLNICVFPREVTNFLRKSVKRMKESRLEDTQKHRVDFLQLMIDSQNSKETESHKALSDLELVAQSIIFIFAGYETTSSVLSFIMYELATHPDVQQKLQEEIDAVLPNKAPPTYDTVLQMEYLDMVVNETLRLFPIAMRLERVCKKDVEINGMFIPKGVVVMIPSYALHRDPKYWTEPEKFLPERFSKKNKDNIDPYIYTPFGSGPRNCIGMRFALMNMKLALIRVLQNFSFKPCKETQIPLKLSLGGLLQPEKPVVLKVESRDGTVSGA
Sequence of Glucocorticoid receptor (Homo sapiens) (P04150 whole entry, looked up): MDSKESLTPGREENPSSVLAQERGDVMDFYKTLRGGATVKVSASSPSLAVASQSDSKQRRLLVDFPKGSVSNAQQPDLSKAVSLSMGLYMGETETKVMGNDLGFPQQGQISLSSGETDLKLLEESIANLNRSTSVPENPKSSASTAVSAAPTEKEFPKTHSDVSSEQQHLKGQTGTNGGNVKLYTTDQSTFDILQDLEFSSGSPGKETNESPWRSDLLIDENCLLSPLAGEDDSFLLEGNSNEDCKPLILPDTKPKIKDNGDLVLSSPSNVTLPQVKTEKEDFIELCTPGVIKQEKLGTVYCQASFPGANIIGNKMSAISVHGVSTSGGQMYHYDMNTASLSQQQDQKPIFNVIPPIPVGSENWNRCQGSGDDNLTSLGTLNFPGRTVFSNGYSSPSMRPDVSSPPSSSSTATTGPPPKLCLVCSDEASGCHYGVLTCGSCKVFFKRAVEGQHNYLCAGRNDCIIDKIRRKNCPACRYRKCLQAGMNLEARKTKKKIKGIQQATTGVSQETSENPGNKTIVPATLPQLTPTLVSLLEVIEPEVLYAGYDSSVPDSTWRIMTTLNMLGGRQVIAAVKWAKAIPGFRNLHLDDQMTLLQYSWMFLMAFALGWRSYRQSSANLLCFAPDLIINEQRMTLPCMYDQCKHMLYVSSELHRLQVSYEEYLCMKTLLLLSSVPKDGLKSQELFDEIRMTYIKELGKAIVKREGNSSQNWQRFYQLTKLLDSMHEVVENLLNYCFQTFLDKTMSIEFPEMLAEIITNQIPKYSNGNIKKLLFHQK
Sequence of Ubiquitin carboxyl-terminal hydrolase 1 (Homo sapiens) (O94782 whole entry, looked up): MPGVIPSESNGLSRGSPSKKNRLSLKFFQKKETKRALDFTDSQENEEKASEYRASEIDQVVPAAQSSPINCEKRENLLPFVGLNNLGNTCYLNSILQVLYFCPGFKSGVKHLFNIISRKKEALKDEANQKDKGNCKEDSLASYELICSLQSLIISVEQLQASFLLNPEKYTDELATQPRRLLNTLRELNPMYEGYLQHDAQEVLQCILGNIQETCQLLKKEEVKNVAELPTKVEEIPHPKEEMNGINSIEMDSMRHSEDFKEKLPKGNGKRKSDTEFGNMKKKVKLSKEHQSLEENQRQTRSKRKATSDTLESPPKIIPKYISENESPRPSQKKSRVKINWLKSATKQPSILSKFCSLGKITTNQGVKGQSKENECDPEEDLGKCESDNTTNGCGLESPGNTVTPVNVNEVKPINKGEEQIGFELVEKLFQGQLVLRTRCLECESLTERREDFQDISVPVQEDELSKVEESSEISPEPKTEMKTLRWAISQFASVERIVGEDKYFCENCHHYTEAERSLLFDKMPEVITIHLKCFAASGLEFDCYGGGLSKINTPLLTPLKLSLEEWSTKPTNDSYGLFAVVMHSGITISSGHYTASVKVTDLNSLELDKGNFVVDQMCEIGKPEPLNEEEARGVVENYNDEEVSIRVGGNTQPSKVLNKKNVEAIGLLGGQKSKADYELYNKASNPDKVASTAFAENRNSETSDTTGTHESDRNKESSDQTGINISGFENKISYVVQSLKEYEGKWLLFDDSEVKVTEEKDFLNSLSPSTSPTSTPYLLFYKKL
Sequence of 3',5'-cyclic-AMP phosphodiesterase 4B (Homo sapiens) (Q07343 whole entry, looked up): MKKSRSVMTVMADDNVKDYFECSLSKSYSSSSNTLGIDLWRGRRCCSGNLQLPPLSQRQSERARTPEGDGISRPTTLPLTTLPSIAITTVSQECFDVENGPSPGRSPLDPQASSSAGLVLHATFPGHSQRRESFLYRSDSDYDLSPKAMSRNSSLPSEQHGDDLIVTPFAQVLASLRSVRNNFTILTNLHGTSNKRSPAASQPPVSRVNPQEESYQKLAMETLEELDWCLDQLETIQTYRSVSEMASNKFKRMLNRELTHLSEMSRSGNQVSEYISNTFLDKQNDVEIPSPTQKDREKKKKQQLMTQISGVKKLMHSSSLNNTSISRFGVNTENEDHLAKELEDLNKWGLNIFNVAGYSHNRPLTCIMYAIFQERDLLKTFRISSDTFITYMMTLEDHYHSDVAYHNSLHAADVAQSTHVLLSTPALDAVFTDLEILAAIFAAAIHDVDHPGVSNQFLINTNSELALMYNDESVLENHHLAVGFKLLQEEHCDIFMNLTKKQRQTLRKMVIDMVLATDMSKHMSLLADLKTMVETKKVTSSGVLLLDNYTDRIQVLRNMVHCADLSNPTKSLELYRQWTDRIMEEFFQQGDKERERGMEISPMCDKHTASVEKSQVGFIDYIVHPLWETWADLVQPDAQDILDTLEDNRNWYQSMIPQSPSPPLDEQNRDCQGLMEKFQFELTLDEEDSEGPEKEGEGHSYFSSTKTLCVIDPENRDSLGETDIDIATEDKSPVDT

Take `CNc1cc(-c2ccccc2C)ncn1`: the Potency in experiment [1] was greater than 11.4 µM; in experiment [3], 10 µM (active); in [6], greater than 46 µM; in experiment [7], greater than 46 µM. Further, the activity change, negative = inhibition in experiment [2] was 2.36%; in experiment [4], 2.04%. In addition, the activity, negative = inhibition in experiment [5] is 13.3%. Besides, the Potency result in experiment [8], in experiment [9], in experiment [10] and in [11] was “inactive” throughout. Also, the result in experiment [12] was inactive.

In the case of `COc1ccccc1CCn1c(=O)c(-c2cccs2)nc2cncnc21`, the Potency was greater than 11.4 µM in experiment [1]; 2 µM (active) in [3]; greater than 9.22 µM in experiment [6]; greater than 46 µM in experiment [7]; 3.16 µM (active) in [13]; 2 µM (active) in [15]. For the same compound, the results for the activity change, negative = inhibition in experiment [2] and in [4] were -29.2% and -5.89%, respectively. The activity, negative = inhibition in experiment [5] is -0.377%. For the same compound, the Potency result in experiment [8], in experiment [14], in experiment [10] and in [11] was “inactive” throughout. In addition, the outcome in experiment [12] was inactive.

In the case of `CN(C)c1ccc(-c2cncnc2NCc2cccnc2)cc1`, the Potency was greater than 11.4 µM in [1]; 1 µM (active) in experiment [3]; greater than 46 µM in [6]; greater than 46 µM in experiment [7]; 0.631 µM (active) in experiment [13]; 0.0316 µM (active) in experiment [15]. For the same compound, the activity change, negative = inhibition was -12.4% in [2] and 8.27% in [4]. Moreover, the activity, negative = inhibition in [5] was -10%. Moreover, the Potency result in [8], in experiment [9], in experiment [14], in experiment [10] and in experiment [11] was “inactive” each time. Also, the activation in experiment [16] was 1.46%. Besides, the result in experiment [12] was inactive.

As to `CC(=O)NCCNc1ccnc(-c2ccccc2C)n1`, the Potency was greater than 11.4 µM in [1], 3.98 µM (active) in experiment [3], greater than 46 µM in experiment [6] and greater than 46 µM in experiment [7]. Also, the activity change, negative = inhibition in experiment [2] is 12.2%; in experiment [4], 6.08%. Moreover, in experiment [5], the activity, negative = inhibition is 8.94%. Also, the Potency result in [8], in [9], in experiment [14], in [10] and in [11] was “inactive” throughout. Also, in [12], the outcome was inactive.

Take `Clc1ccccc1-c1nccc(NCCN2CCOCC2)n1`: the Potency in [1] was greater than 11.4 µM; in experiment [3], 2 µM (active); in experiment [6], greater than 46 µM; in experiment [7], greater than 46 µM; in experiment [15], 5.01 µM (active). The activity change, negative = inhibition in experiment [2] is 4.13%; in experiment [4], 3.47%. In addition, the activity, negative = inhibition in experiment [5] was 5.58%. For the same compound, the Potency entry in [8], in experiment [9], in [14], in experiment [10] and in experiment [11] was “inactive” each time. In experiment [12], the outcome was inactive.

In the case of `Cc1ccccc1-c1cc(NCc2cccnc2)ncn1`, the Potency in experiment [1] is greater than 11.4 µM; in [3], 3.98 µM (active); in experiment [6] it was greater than 46 µM; in experiment [7], greater than 46 µM. In addition, the activity change, negative = inhibition was 6.3% in experiment [2] and 2.72% in experiment [4]. For the same compound, the activity, negative = inhibition in [5] was -6.88%. For the same compound, the Potency entry in experiment [8], in experiment [9], in experiment [14], in [10] and in experiment [11] was “inactive” in each case. For the same compound, the result in [12] was inactive.
